MazEF act – activators of E. coli MazEF toxin-antitoxin RNase, primary screen, biochemical, fluorescence, uHTS | AID 504720, 2011 | Endoribonuclease toxin MazF (Escherichia coli (strain K12)), P0AE70 | FAM/BHQ RNA-DNA oligo cleavage fluorescence, 5 h | 350,000 tested, 0.32% active | activation, % at 20 µM; in the data active = activation above about 50%
Target sequence (P0AE70 whole entry, looked up): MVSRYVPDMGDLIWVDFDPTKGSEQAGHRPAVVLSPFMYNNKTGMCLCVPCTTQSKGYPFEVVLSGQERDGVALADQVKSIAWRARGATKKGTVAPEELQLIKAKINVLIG
BoNT-A LC inh2 – BoNT/A light chain protease inhibitors, primary screen, biochemical, flow cytometry, MLPCN library; Botulinum neurotoxin type A light chain protease (Clostridium botulinum A str. ATCC 3502); multiplex microsphere protease substrate cleavage; inhibition, % at 10 µM; 360,000 tested, 0.17% active; AID 588499, 2011; in the data active = inhibition above about 30%; inconclusive = no clear call, values can overlap the other calls
BoNT-F LC inh – BoNT/F light chain protease inhibitors, primary screen, biochemical, flow cytometry, MLPCN library | inhibition, % at 10 µM | 360,000 tested, 0.22% active | Multiplex microsphere protease cleavage assay; in the data active = inhibition above about 35%, passing the limit was not always enough; inconclusive = no clear call, values can overlap the other calls
Autofluor counter – flagged as autofluorescent in microsphere protease counterscreen. compound autofluorescence counterscreen, microsphere flow cytometry; hits give high values. 360,000 tested, 3.1% active. fluorescence intensity (test concentration not listed); in the data active = fluorescence intensity above about 16000; inconclusive = no clear call, values can overlap the other calls
Anthrax LF prot – Bacillus anthracis LF protease inhibitors, primary screen, biochemical, multiplex microsphere, MLPCN library. multiplex microsphere protease cleavage assay. AID 588501, 2011. inhibition, % at 10 µM. 360,000 tested, 0.12% active. Lethal factor (Bacillus anthracis), P15917; in the data active = inhibition above about 30%; inconclusive = no clear call, values can overlap the other calls
DUSP3 inh – VHR1 phosphatase inhibitors, primary screen, biochemical, absorbance, uHTS. inhibition, % at 13.3 µM. 290,000 tested, 0.52% active. recombinant VHR phosphatase, pNPP absorbance. Dual specificity protein phosphatase 3 (Homo sapiens), P51452; in the data active = inhibition above about 50%
Target sequence (P51452 whole entry, looked up): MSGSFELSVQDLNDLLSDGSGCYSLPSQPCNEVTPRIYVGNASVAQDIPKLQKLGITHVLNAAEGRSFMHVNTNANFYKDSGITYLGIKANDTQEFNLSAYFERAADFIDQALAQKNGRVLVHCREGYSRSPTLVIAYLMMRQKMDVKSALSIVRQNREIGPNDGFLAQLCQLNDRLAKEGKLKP
BoNT-A LC CP1 – BoNT/A light chain protease inhibitors, confirmation, biochemical, flow cytometry, cherry pick 1; shares compounds with BoNT-F LC inh; multiplex microsphere protease assay; inhibition, % at 10 µM; 720 tested, 3% active; in the data active = inhibition above about 32%
BoNTF LC inh 1 – BoNT/F light chain protease inhibitors, confirmation, biochemical, flow cytometry, cherry pick 1; multiplex microsphere protease cleavage assay; 720 tested, under 10 active; AID 602140, 2011; shares compounds with BoNT-F LC inh; inhibition, % at 10 µM
Anthrax LF CP1 – Bacillus anthracis LF protease inhibitors, confirmation, biochemical, multiplex microsphere, cherry pick 1 | shares compounds with BoNT-F LC inh | multiplex microsphere protease cleavage assay | inhibition, % at 10 µM | 720 tested, under 10 active | AID 602142, 2011
Each line names hits and unclear results; the compound was inactive in the other large screens (follow-up assays come after a bar, where shown). Sampled rows, rich in hits. Any-hit rate of the full collection: about 4.1%. Unless noted, the rule behind the calls is not given here.

COc1ccccc1C(CNC(=O)c1ccc(OCc2c(C)noc2C)cc1)N1CCCC1 (stereo not drawn)	none (no result: DUSP3 inh)
Cc1ccnc(N2CCCC(C(=O)Nc3nnc(C)s3)C2)n1 (stereo not drawn)	none
CCOC(=O)c1cnn(CCOC(=O)C(C)(C)C)c1NC(=O)C(C)(C)C	BoNT-A LC inh2 36, BoNT-F LC inh 43 | BoNT-A LC CP1 inactive | BoNTF LC inh 1 inactive | Anthrax LF CP1 inactive
COc1cc2c(cc1OC)C1CCc3cc4c(cc3C1N=C2)OCO4 (stereo not drawn)	none (no result: DUSP3 inh)
Cc1ccc2nc(SCC(=O)O)nc(C)c2c1	BoNT-F LC inh 40 | BoNT-A LC CP1 inactive | BoNTF LC inh 1 inactive | Anthrax LF CP1 inactive
COc1ccccc1C(=O)Nc1nnc([C@H]2C[C@H](O)[C@@H](CO)O2)s1	none (no result: MazEF act, DUSP3 inh)
CCn1c(SCC(=O)c2c[nH]c3ccccc23)nc2cc(S(=O)(=O)N3CCOCC3)ccc21	BoNT-A LC inh2 49 | BoNT-A LC CP1 inactive | BoNTF LC inh 1 inactive | Anthrax LF CP1 inactive
CCN(CC)C(=O)c1sc2nc(-c3cccs3)cc(-c3ccc(Cl)cc3)c2c1N	BoNT-A LC inh2 53, Anthrax LF prot 39 | BoNT-A LC CP1 inactive | BoNTF LC inh 1 inactive | Anthrax LF CP1 inactive
CCOC(=O)CCS(=O)(=O)c1nc(-c2ccccc2)cc(C(F)(F)F)n1	none
COc1cc2c(cc1OC)C(C)N(C(=O)c1ccc(C)o1)CC2 (stereo not drawn)	none
Cc1nc(N2CCN(C(c3ccccc3)c3ccccc3)CC2)[nH]c(=O)c1C	BoNT-F LC inh 35 | BoNT-A LC CP1 inactive | BoNTF LC inh 1 inactive | Anthrax LF CP1 inactive
O=C(O)c1ccc2ccc3ccccc3c2c1	none (no result: BoNT-A LC inh2, BoNT-F LC inh, Autofluor counter, Anthrax LF prot, DUSP3 inh)
O=C(COc1ccccc1)NCc1n[nH]c(=S)n1-c1ccccc1	BoNT-F LC inh 47 | BoNT-A LC CP1 inactive | BoNTF LC inh 1 inactive | Anthrax LF CP1 inactive
O=C(CC1CCCC1)NCCS(=O)(=O)N1CCN(c2ccccc2)CC1	none (no result: DUSP3 inh)
Cc1c(NC(=O)C(=O)/C=C(/O)c2ccccc2)c(=O)n(-c2ccccc2)n1C	none
N#CC1=C(N)Oc2cc(O)ccc2C1c1cccs1 (stereo not drawn)	none
Oc1ccc(C(=S)N2CCCC2)cc1	BoNT-F LC inh inconclusive
N#Cc1ccc(-c2ccco2)nc1SCC(=O)c1ccc(Cl)cc1	BoNT-A LC inh2 55, BoNT-F LC inh inconclusive, Anthrax LF prot 41 | BoNT-A LC CP1 inactive | BoNTF LC inh 1 inactive | Anthrax LF CP1 inactive
CCOC(=O)CCCCC(=O)c1[nH]c(=O)[nH]c1CSc1nc(C)cc(C)n1	none | BoNT-A LC CP1 inactive | BoNTF LC inh 1 inactive | Anthrax LF CP1 inactive
CC(C)OC(=O)CC1C(=O)NCCN1C(=S)NC(=O)c1ccccc1 (stereo not drawn)	BoNT-F LC inh 35 | BoNT-A LC CP1 inactive | BoNTF LC inh 1 inactive | Anthrax LF CP1 inactive
Nc1ccc(-c2nnn(CC(=O)N3CCCCC3)n2)cc1	BoNT-F LC inh inconclusive, Anthrax LF prot 46 | BoNT-A LC CP1 inactive | BoNTF LC inh 1 inactive | Anthrax LF CP1 inactive
CCOC(=O)Nc1cccc(OCC(=O)Nc2ccc3c(c2)CCC3)c1	Autofluor counter inconclusive, Anthrax LF prot inconclusive (no result: DUSP3 inh)
CCN1C(=O)/C(=C2\SC(=S)N(CCCOC)C2=O)c2ccccc21	none
CCSc1nnc(-c2sc3nnc(-c4ccccc4)c(-c4ccccc4)c3c2N)o1	BoNT-A LC inh2 80, BoNT-F LC inh 52, Anthrax LF prot 56 | BoNT-A LC CP1 86 | BoNTF LC inh 1 inactive | Anthrax LF CP1 40
Cc1ccc(N2C(=O)N(CC(=O)Nc3cc(F)ccc3C)C(=O)C2C)cc1 (stereo not drawn)	Autofluor counter inconclusive (no result: DUSP3 inh)
CCOc1ncccc1C(=O)NNC(=O)c1ccccc1-n1cccc1	none
CCOC(=O)C1=C(Cc2ccc(C)cc2)C(=O)c2ccccc2C1=O	none (no result: MazEF act, BoNT-A LC inh2, BoNT-F LC inh, Autofluor counter, Anthrax LF prot)
COc1ccc(-n2nc(C(=O)NCC(=O)Nc3cccc(Cl)c3)c3ccccc3c2=O)cc1OC	BoNT-F LC inh 51 | BoNT-A LC CP1 inactive | BoNTF LC inh 1 inactive | Anthrax LF CP1 inactive
O=C(OCCOCCN=C1NS(=O)(=O)c2ccccc21)c1ccccc1Br	none
Cc1cccc(C(C)(C)C)c1OCCOCCN1CCCC1	BoNT-F LC inh 38 | BoNT-A LC CP1 inactive | BoNTF LC inh 1 inactive | Anthrax LF CP1 inactive
Cc1ccc(OCC(=O)NNC(=O)CSc2ncc(C#N)c(N)n2)cc1	none
COc1cccc(N2CC(O)Cn3c2nc2c3c(=O)[nH]c(=O)n2C)c1 (stereo not drawn)	BoNT-F LC inh 41, DUSP3 inh 60 | BoNT-A LC CP1 inactive | BoNTF LC inh 1 inactive | Anthrax LF CP1 inactive
COc1ccccc1NC(=O)c1sc2nc(Cc3ccccc3)cc(C(F)(F)F)c2c1N	BoNT-A LC inh2 30 | BoNT-A LC CP1 inactive | BoNTF LC inh 1 inactive | Anthrax LF CP1 inactive
O=C(CCS(=O)(=O)c1ccc(Cl)cc1)Nc1nc(-c2cccnc2)cs1	BoNT-A LC inh2 51 | BoNT-A LC CP1 inactive | BoNTF LC inh 1 inactive | Anthrax LF CP1 inactive
CC(C)(C)C(=O)c1sc2nc(-c3cccs3)cc(C(F)(F)F)c2c1N	MazEF act active, BoNT-A LC inh2 34, Anthrax LF prot 34 | BoNT-A LC CP1 inactive | BoNTF LC inh 1 inactive | Anthrax LF CP1 inactive
Nc1c(C(=O)Nc2nccs2)sc2nc(-c3cccs3)cc(C(F)(F)F)c12	MazEF act 115, BoNT-F LC inh 82 | BoNT-A LC CP1 inactive | BoNTF LC inh 1 inactive | Anthrax LF CP1 inactive
CCC(c1nnnn1-c1ccc2c(c1)OCCO2)N1CCN(c2ccccn2)CC1 (stereo not drawn)	none (no result: MazEF act, DUSP3 inh)
CCCC(CCC)c1nc2ccncc2[nH]1	BoNT-F LC inh 41 | BoNT-A LC CP1 inactive | BoNTF LC inh 1 inactive | Anthrax LF CP1 inactive
O=C(O)C1CCCCC1C(=O)NCCCN1CCCC1=O (stereo not drawn)	BoNT-F LC inh 48 | BoNT-A LC CP1 inactive | BoNTF LC inh 1 inactive | Anthrax LF CP1 inactive
CC(C)N(C)Cc1cn(C)nc1-c1ccc(Oc2ccccc2)cc1	BoNT-F LC inh 36 | BoNT-A LC CP1 inactive | BoNTF LC inh 1 inactive | Anthrax LF CP1 inactive
O=C1CCCN1CN(C(=O)c1ccccc1)c1ccccc1	none
O=C(Nc1ccc2oc(-c3ccncc3)nc2c1)c1cccs1	none
CCc1nccn1CCC(=O)N1CCCC(N2CCN(c3ccccc3C)CC2)C1 (stereo not drawn)	none

From PubChem BioAssay
